Results reported in PubChem BioAssay AID720697 (Broad Institute, 2013).
Measured potencies and affinities stand elsewhere. Inconclusive results are not listed. The source made the active and inactive calls.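 Rule for the calls: active = signal loss with fitted half-maximal concentration at or below twice the top valid tested dose in every test run; inconclusive = runs disagree, flat 30 to 70% signal loss, or poor fit; inactive = all runs flat, opposite direction, or potency beyond limit.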

Assay: HEK293T cytotoxicity, dose response, cytotoxicity control for miR-122 modulator project, cell-based, inhibitor set, cherry-pick, set 2 (AID 720697)

SMILES | outcome
Cc1cccc(NC(=O)Nc2ccc3c(c2)C(=O)N(C)[C@@H]2CC[C@H](CC(=O)NCc4ccccc4Cl)O[C@H]2CO3)c1 | inactive
COCC(=O)Nc1ccc2c(c1)C(=O)N(C)[C@H]1CC[C@@H](CC(=O)NC3CCCC3)O[C@H]1CO2 | inactive
COCCN(C[C@@H]1[C@@H](c2ccccc2)[C@H](CO)N1C(=O)C1CCC1)C(C)=O | inactive
CN1C(=O)c2cc(NC(=O)c3cc(F)cc(F)c3)ccc2OC[C@@H]2O[C@@H](CC(=O)O)CC[C@@H]21 | inactive
CNC(=O)C[C@H]1CC[C@H]2[C@H](COc3ccc(NC(=O)c4cccc(OC)c4)cc3C(=O)N2C)O1 | inactive
CNC(=O)C[C@@H]1CC[C@H]2[C@@H](COc3ccc(NC(=O)C(C)C)cc3C(=O)N2C)O1 | inactive
OC[C@H]1[C@@H](c2ccccc2)[C@H](CNCC2CCC2)N1CC1CC1 | inactive
c1ccc(-c2nnc3n2CCCC3)cc1 | inactive
COc1ccc(S(=O)(=O)Nc2cccc3c2O[C@H](CN(C)CC2CCCCC2)[C@@H](C)CN([C@H](C)CO)C3=O)cc1 | inactive
C[C@@H]1CN([C@H](C)CO)S(=O)(=O)c2ccc(C3=CCCC3)cc2O[C@@H]1CN(C)C(=O)C1CCOCC1 | inactive
N#CCc1c(C#N)c(N)nc(N2CCN(S(=O)(=O)c3ccccc3)CC2)c1C#N | inactive
CN1C(=O)c2cc(NC(=O)c3ccccc3F)ccc2OC[C@H]2O[C@H](CC(=O)NCc3ccc4c(c3)OCO4)CC[C@@H]21 | inactive
COc1cccc(-c2nn(-c3ccccc3)cc2CO)c1 | inactive
